Test results: the supplement of paper PMC6555819

These sequences were tested on RARg homodimer (NR concentration 270 nM) (assay: PBM binding z-score (relative to random genomic background probes); higher = stronger binding; sequences stand for … in GC…GCGATTGACAGCGTAGAATGAAGG).
Procedure, shortened: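 Ligand-free nuclear receptor dimers were applied to custom Agilent 4×180K protein-binding microarrays whose double-stranded probes carried direct-repeat seeds, single-nucleotide variants, half-site ablations and random human genomic background sequences in 34-nt variable regions. Incubation lasted 1 h. Binding z-scores were computed against the random background probes from regression-normalized fluorescence.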
Sequence GCGGCTAGGTCAGGTTGGTCAGCTAACGGGTACG has a PBM binding z-score of 3.36.
TCTAGCAGGCCAGAGGGTCACTCATGAGGTACGG showed a PBM binding z-score of 2.22.
Work on ACTTACGGGTCAACGAGGTTATCGCACGCGTATA yielded a PBM binding z-score of 5.38.
In the case of CTCGAAAAGTCGGTTGAGGTGAGTATACGGATAA, the PBM binding z-score is reported as 0.172.
Work on AGATTGAGGTTATTAAGATCAGGGAATTGCGGTC yielded a PBM binding z-score of 0.837.
Work on CATACAGGGTCAGCTAGGCCAGAGGAGGGACGGC yielded a PBM binding z-score of 4.65.
GCTTGCAGGCCATTTGGGTCACTCAATGACGGGC was tested, and the PBM binding z-score was 1.56.
TATACAGGGTCAAATGCCAGAGTACGAATGTCGA gave a PBM binding z-score of 4.98.
Sequence TGAATGAGGTTAAGGATCAGGGAACGTGGCGTCG has a PBM binding z-score of 1.38.
Work on TAGCCTAGGTCATGCGGGCCAGTGTAGTGTCGGC yielded a PBM binding z-score of 4.29.
With CGAGACAGGTGAGAAGGTAACTCAGCCTCGATTA the PBM binding z-score was 0.338.
With CCTAATTGGTCAAGGTCACACACGCTATAGGTAC the PBM binding z-score was 4.86.
Work on CAAACTAGGTCACAGAGGTAAAAGTCCGTGCGTA yielded a PBM binding z-score of 5.32.
With CCGAGTAGGTTATGGGGAATTCAGGCAACGGTGA the PBM binding z-score was 0.494.
For GCGACTGGGGCATCAGAAGGTTACCATAACTTAA, the PBM binding z-score was 1.06.
Sequence TCTATTAGTTGAAGGGCAACTGACGAGTCCGTTT has a PBM binding z-score of 0.548.
Work on TGAATGAGGTTACAAGATCAGGGAACGTTGCAAA yielded a PBM binding z-score of 1.52.
Work on TCTTGTAGATCAAAGGTTAAGAATGCCGAAGCCT yielded a PBM binding z-score of 0.719.
In the case of ATCGAAAGGTCGACGAGGTGAATATACACCGTTT, the PBM binding z-score is reported as 3.93.
CATACAGGGTCAGCTAGGCCAGAGTGGGGACGGC gave a PBM binding z-score of 4.75.
Work on TCATATAGATAAAGGTGAAAGTCGAACGATATGA yielded a PBM binding z-score of 1.2.
Work on CTAGAAAGGTCGGTTGAGGTGAGTATACGGATAA yielded a PBM binding z-score of 2.97.
TCATATAGGTAAAAGTTGAAAGTCGGTGTGGTAA gave a PBM binding z-score of 0.395.
TGAATGAGGTTGAAGATCAGGGAACGTGGCGTCG showed a PBM binding z-score of 0.179.
AAATGTAGGTTACATCCGGGTCATTCAGGCTATG showed a PBM binding z-score of 2.
GCATATAGGTAATCCAAGGTGAAAGTCCGATTGT was tested, and the PBM binding z-score was 0.453.
Work on CCTTACGGGTCACTGAAAGGTTATAGCATTTGGA yielded a PBM binding z-score of 4.86.
GCGACTGGGGCAAACCAGGTTACCATAAGGTTGG was tested, and the PBM binding z-score was 0.516.
With AGTCAAAGTTCATCTAGGTAACGTCAGATATGCT the PBM binding z-score was 6.22.
TCTTGTAGATCAATAGAGGTTATGAAAGTGCGCT was tested, and the PBM binding z-score was 0.611.
TCATATAGGTAAAAGCTGAAAGTCGGTGTGGTAA was tested, and the PBM binding z-score was -0.318.
Work on GGGACTGGGGCAAAGCAGGTTACCATAAGGTTGG yielded a PBM binding z-score of 0.994.
CTCGAAAGGTCGTGCTCAGGTGAGAATACCAAAC showed a PBM binding z-score of 4.09.
With TCGAGAAGGTTAGTCGGGGCATTCAGCCAACATA the PBM binding z-score was 0.546.
Sequence TCTTCTAGATCAAAGGTTAAGAAAGCCGAAGCCT has a PBM binding z-score of 1.03.
Sequence ATATGTAGGTTAGCTGGGGTCGTTCAGACTAGGC has a PBM binding z-score of 1.15.
Sequence AGAATGAGGTTACCAAAGATAAGGGAAACGCTTG has a PBM binding z-score of 1.54.
CCTCGGAGGACAGAAGCTCAGAGCTGTCCGCTTT gave a PBM binding z-score of -0.103.
With GATACAGGGACAAGGCCAGAGTACGCGTATTGAT the PBM binding z-score was 1.06.
GTTAGTTGGTCAGTAAAAGGTCACACACCGGTCG gave a PBM binding z-score of 5.37.
